# Reference: PubChem BioAssay (EPA / NIEHS)
# Results filed as inconclusive are left out. Active and inactive are the calls of the source. Rule for the calls: active = hit-call score of the fitted dose curve at least 0.9, where 1 is the maximum; inconclusive = response in the unintended direction; inactive = score below 0.9.
# Legend:
# [1] = target: human Vascular Endothelial Growth Factor Receptor 2 (VEGFR2), KDR (gene 3791) (UniProt P35968); test: NVS_ENZ_hVEGFR2: NovaScreen (NVS) Enzymatic Assay for human Vascular Endothelial Growth Factor Receptor 2 (VEGFR2) (AID 2283230)
# Chain of human Vascular Endothelial Growth Factor Receptor 2 (VEGFR2), KDR (gene 3791) (P35968 whole entry, looked up): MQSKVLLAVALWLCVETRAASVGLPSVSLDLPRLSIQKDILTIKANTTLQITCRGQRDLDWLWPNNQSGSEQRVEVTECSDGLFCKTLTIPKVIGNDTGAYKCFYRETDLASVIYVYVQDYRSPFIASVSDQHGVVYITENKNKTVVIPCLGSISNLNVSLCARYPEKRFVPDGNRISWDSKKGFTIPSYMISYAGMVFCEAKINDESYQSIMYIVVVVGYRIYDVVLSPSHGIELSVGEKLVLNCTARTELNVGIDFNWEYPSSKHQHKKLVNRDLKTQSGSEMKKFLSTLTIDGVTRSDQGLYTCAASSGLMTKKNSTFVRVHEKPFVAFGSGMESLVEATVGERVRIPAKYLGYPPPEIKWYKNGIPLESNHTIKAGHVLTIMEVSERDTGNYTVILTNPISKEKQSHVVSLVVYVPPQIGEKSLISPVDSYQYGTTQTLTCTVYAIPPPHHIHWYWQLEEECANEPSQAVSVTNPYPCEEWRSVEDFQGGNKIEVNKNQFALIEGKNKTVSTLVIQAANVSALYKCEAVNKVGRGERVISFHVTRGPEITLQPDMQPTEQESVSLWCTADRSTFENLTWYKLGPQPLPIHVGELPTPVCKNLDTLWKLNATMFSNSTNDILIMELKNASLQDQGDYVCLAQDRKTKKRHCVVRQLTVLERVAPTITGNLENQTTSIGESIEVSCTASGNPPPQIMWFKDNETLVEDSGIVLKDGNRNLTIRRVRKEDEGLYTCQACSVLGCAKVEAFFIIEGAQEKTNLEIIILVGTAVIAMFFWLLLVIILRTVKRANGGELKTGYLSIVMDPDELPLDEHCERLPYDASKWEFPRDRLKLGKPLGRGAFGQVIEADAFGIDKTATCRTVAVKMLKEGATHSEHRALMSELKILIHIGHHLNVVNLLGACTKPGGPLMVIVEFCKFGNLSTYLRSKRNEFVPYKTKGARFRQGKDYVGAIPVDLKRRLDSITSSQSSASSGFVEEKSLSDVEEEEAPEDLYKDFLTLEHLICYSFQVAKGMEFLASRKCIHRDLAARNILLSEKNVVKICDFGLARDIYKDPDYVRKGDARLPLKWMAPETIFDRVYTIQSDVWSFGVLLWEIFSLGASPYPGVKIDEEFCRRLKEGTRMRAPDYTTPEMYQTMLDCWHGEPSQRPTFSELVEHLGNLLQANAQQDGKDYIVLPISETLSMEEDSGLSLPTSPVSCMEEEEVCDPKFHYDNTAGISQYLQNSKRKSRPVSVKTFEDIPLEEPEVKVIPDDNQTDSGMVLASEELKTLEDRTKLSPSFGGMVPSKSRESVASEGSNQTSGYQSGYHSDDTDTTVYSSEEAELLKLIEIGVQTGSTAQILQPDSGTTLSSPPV
# How it was run: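 Cell-free recombinant VEGFR2 kinase, fluorescent substrate with electrophoretic mobility-shift separation; read 1 h after dosing. Screened at 25 uM in duplicate, hits to concentration-response up to 50 uM; loss-of-signal versus DMSO.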
# [2] = target: human Vascular Endothelial Growth Factor Receptor 3 (VEGFR3), FLT4 (gene 2324) (UniProt P35916); test: NVS_ENZ_hVEGFR3: NovaScreen (NVS) Enzymatic Assay for human Vascular Endothelial Growth Factor Receptor 3 (VEGFR3) (AID 2283229)
# Chain of human Vascular Endothelial Growth Factor Receptor 3 (VEGFR3), FLT4 (gene 2324) (P35916 whole entry, looked up): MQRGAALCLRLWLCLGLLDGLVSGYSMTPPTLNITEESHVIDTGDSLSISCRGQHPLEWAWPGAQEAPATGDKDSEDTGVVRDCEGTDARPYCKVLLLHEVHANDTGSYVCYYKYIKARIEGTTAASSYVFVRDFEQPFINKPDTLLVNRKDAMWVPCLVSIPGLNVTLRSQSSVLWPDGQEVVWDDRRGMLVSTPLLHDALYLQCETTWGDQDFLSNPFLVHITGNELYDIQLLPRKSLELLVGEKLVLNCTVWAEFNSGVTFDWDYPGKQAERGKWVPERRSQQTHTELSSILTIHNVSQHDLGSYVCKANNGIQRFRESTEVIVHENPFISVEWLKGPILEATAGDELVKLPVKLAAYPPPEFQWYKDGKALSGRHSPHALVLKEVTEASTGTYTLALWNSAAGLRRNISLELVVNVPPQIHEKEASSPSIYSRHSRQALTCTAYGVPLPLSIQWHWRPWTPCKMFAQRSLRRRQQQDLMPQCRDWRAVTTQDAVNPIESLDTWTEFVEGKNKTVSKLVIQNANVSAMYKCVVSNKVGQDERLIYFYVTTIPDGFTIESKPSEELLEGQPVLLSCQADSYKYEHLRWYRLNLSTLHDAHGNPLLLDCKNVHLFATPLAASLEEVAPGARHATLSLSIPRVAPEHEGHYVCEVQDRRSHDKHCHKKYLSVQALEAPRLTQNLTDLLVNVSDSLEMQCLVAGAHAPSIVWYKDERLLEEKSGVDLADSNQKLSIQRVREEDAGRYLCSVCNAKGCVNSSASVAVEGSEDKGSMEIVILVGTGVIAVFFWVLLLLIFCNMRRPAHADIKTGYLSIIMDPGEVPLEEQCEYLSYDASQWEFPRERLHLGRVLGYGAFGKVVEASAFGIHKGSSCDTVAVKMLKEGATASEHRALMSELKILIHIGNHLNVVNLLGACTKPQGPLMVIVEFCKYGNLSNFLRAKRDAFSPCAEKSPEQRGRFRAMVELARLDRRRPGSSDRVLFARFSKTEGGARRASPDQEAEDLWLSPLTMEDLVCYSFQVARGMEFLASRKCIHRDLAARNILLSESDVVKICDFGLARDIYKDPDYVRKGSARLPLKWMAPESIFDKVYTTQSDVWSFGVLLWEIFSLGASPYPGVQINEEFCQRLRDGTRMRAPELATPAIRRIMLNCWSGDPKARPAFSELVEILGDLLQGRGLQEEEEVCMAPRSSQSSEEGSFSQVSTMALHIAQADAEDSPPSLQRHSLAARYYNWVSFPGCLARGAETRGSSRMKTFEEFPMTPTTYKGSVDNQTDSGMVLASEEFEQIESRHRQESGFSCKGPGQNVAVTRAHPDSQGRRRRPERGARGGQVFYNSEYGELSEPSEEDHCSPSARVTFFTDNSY
# How it was run: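 Cell-free recombinant VEGFR3 kinase reaction with fluorescent substrate, read 1 h after dosing by electrophoretic mobility shift separation of substrate and product. Single-concentration duplicate screen at 25 uM, then concentration-response up to 50 uM; loss of activity versus DMSO.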
# [3] = target: sheep Cyclooxygenase-1 (Cox1), PTGS1 (gene 443551) (UniProt P05979); test: NVS_ENZ_oCOX1: NovaScreen (NVS) Enzymatic Assay for sheep Cyclooxygenase-1 (Cox1) (AID 2283239);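 note: actives reduce cyclooxygenase activity so potencies are for inhibitors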
# Chain of sheep Cyclooxygenase-1 (Cox1), PTGS1 (gene 443551) (P05979 whole entry, looked up): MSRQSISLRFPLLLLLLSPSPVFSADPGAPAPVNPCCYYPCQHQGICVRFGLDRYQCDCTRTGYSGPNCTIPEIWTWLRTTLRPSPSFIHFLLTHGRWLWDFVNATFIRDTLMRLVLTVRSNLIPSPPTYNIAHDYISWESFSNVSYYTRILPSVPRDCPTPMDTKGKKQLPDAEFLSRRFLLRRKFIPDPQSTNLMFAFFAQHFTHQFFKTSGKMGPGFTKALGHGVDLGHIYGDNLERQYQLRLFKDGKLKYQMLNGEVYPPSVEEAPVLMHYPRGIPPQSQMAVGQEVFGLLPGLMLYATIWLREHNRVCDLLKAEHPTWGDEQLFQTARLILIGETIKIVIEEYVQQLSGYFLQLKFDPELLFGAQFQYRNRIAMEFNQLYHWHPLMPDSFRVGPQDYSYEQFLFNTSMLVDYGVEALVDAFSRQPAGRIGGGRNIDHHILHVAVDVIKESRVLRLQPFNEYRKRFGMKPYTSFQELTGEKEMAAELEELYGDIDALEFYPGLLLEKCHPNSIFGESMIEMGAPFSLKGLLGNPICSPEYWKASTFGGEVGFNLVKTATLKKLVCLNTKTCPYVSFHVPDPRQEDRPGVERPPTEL
# How it was run: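 Tested in duplicate at 25 uM, then in concentration series if active, against seminal vesicle extract from sheep. Enzyme activity was measured colorimetrically at 0.66 hour and normalised to DMSO.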
# [4] = target: human Vascular Endothelial Growth Factor Receptor 1 (VEGFR1), FLT1 (gene 2321) (UniProt P17948); test: NVS_ENZ_hVEGFR1: NovaScreen (NVS) Enzymatic Assay for human Vascular Endothelial Growth Factor Receptor 1 (VEGFR1) (AID 2283226)
# Chain of human Vascular Endothelial Growth Factor Receptor 1 (VEGFR1), FLT1 (gene 2321) (P17948 whole entry, looked up): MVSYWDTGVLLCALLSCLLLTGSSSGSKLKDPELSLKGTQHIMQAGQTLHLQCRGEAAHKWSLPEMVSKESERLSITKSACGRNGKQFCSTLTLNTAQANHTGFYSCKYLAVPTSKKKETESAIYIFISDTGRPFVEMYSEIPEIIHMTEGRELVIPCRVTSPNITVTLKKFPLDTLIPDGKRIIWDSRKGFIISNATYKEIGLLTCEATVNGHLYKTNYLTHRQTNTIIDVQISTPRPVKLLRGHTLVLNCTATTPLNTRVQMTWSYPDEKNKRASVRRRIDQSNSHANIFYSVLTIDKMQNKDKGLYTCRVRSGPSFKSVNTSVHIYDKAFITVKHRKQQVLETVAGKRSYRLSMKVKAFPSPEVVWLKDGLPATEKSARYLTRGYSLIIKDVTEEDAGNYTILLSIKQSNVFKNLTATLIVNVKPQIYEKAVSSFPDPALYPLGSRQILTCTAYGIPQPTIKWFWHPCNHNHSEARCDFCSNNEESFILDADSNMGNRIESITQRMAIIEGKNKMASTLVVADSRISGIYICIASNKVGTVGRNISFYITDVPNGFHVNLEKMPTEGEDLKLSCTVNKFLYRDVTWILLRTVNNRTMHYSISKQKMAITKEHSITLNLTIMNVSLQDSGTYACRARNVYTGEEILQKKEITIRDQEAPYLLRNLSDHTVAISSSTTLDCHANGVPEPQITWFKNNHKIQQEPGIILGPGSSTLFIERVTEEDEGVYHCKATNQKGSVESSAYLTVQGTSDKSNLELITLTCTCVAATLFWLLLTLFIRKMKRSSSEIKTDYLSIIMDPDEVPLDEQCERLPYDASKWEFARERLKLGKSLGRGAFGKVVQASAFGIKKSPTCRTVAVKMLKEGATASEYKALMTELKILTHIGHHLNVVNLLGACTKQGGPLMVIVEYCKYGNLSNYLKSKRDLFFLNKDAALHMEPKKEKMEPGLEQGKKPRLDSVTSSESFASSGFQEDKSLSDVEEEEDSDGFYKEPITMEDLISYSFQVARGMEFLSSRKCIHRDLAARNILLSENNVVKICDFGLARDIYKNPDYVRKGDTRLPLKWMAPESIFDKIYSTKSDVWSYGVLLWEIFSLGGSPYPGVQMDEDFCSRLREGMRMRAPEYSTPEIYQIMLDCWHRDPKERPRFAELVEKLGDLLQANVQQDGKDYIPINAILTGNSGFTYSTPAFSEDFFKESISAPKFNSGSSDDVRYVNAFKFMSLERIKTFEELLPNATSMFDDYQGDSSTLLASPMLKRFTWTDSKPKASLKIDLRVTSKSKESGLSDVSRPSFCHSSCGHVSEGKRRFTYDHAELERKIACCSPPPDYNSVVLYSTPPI
# How it was run: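 Cell-free assay of recombinant human VEGFR1 kinase with substrate, measured 1 h after dosing; fluorescence with electrophoretic mobility-shift separation of substrate and product, referenced to DMSO; primary screen at 25 uM in duplicate, actives then run in concentration series.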
# [5] = tested on: bovine Angiotensin II Receptor Type 2 (AT2), gene 407157; test: NVS_GPCR_bAT2: NovaScreen (NVS) G Protein-Coupled Receptor Assay for bovine Angiotensin II Receptor Type 2 (AT2) (AID 2283240)
# How it was run: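 Radioligand displacement on bovine cerebellar membranes, 1 hour incubation, filter-based scintillation counting; loss of signal vs DMSO. Duplicate single-point screen at 25 uM, then concentration-response to 50 uM maximum.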
# [6] = target: guinea pig Leukotriene D4 Receptor (LTD4), CYSLTR1 (gene 100135514) (UniProt Q2NNR5); test: NVS_GPCR_gLTD4: NovaScreen (NVS) G Protein-Coupled Receptor Assay for guinea pig Leukotriene D4 Receptor (LTD4) (AID 2283248)
# How it was run: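 Radioligand displacement on guinea pig lung membranes, 1 h incubation, filtration and scintillation counting; DMSO as negative control. Duplicate 25 uM primary screen, then singleton concentration-response up to 50 uM.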
# [7] = target: guinea pig Opioid, Kappa 1 Receptor (OpiateK), OPRK1 (gene 100135587) (UniProt P41144); test: NVS_GPCR_gOpiateK: NovaScreen (NVS) G Protein-Coupled Receptor Assay for guinea pig Opioid, Kappa 1 Receptor (OpiateK) (AID 2283252);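 note: radioligand displacement from kappa opioid receptor in guinea pig cerebellar membranes; active means reduced radioligand binding relative to DMSO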
# Chain of guinea pig Opioid, Kappa 1 Receptor (OpiateK), OPRK1 (gene 100135587) (P41144 whole entry, looked up): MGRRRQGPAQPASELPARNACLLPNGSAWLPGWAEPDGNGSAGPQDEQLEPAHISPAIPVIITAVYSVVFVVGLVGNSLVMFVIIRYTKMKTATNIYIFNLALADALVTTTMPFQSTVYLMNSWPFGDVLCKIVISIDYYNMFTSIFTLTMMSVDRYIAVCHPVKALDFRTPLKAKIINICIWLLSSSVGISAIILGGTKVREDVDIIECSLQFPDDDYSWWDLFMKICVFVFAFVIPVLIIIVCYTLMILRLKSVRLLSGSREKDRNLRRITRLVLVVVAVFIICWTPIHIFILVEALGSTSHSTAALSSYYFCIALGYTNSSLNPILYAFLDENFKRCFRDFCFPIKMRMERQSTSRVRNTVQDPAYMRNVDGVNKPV
# How it was run: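 Signal is scintillation counts of filter-trapped radioligand bound to guinea pig cerebellar membrane receptor, measured 2 hours post-dosing. Activity is loss of binding versus DMSO, first at 25 uM in duplicate, then as concentration series for actives.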
# [8] = target: human Adenosine A1 Receptor (AdoRA1), ADORA1 (gene 134) (UniProt P30542); test: NVS_GPCR_hAdoRA1: NovaScreen (NVS) G Protein-Coupled Receptor Assay for human Adenosine A1 Receptor (AdoRA1) (AID 2283254)
# How it was run: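 Hum. cortical membranes + radioligand, cmpd 1 h; filtration, scintillation count. Readout = decrease vs DMSO. Primary 25 uM dup; hits → conc. series.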
# [9] = tested on: rat Monoamine Oxidase, MAO-A, Peripheral (MAOAP), gene 29253; test: NVS_ENZ_rMAOAP: NovaScreen (NVS) Enzymatic Assay for rat Monoamine Oxidase, MAO-A, Peripheral (MAOAP) (AID 2283237)
# How it was run: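 Rat liver mitochondrial membranes served as the MAO-A source, with enzyme activity measured by radiometric scintillation counting 1.17 hours after dosing. Loss of signal was fitted against DMSO; primary screen used 25 uM in duplicate, follow-up used concentration series.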
# [10] = target: rat Monoamine Oxidase, MAO-B, Central (MAOBC), Maob (gene 25750) (UniProt P19643); test: NVS_ENZ_rMAOBC: NovaScreen (NVS) Enzymatic Assay for rat Monoamine Oxidase, MAO-B, Central (MAOBC) (AID 2283238)
# How it was run: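 Compounds were first tested in duplicate at 25 uM against MAO-B from rat brain tissue; those passing the inhibition threshold were retested in concentration series up to 50 uM. Radiodetection by scintillation counting at 1.17 h, analysed against DMSO baseline.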
# [11] = target: rat Monoamine Oxidase, MAO-B, Peripheral (MAOBP), Maob (gene 25750) (UniProt P19643); test: NVS_ENZ_rMAOBP: NovaScreen (NVS) Enzymatic Assay for rat Monoamine Oxidase, MAO-B, Peripheral (MAOBP) (AID 2283242)
# [12] = tested on: rat Monoamine Oxidase, MAO-A, Central (MAOAC), gene 29253; test: NVS_ENZ_rMAOAC: NovaScreen (NVS) Enzymatic Assay for rat Monoamine Oxidase, MAO-A, Central (MAOAC) (AID 2283243);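 note: potency refers to inhibition seen as signal drop below DMSO baseline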
# How it was run: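 Steps: rat brain protein extract dosed with test chemical (25 uM, duplicate, primary); incubated 1.5 h; radiolabelled product separated from substrate and counted. Signal loss versus DMSO scored as inhibition.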
# [13] = target: rat Acetylcholinesterase (AChE), Ache (gene 83817) (UniProt P37136); test: NVS_ENZ_rAChE: NovaScreen (NVS) Enzymatic Assay for rat Acetylcholinesterase (AChE) (AID 2283233)
# How it was run: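 Rat brain membrane acetylcholinesterase activity measured colorimetrically 0.33 h after compound addition, loss of signal relative to DMSO. Primary screen in duplicate at 25 uM; actives re-run as concentration-response with 50 uM top concentration.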
# [14] = tested on: guinea pig Leukotriene B4 Receptor (LTB4), gene 100379538; test: NVS_GPCR_gLTB4: NovaScreen (NVS) G Protein-Coupled Receptor Assay for guinea pig Leukotriene B4 Receptor (LTB4) (AID 2283247)
# How it was run: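 Radioligand displacement on guinea pig spleen membranes, filter-based scintillation counting 2 h after dosing. Primary duplicate single point at 25 uM; hits over threshold (e.g. 30% inhibition) run in concentration-response up to 50 uM, DMSO baseline.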
# [15] = target: human Serotonin, 5-Hydroxytryptamine Receptor 5A (5HT5A), HTR5A (gene 3361) (UniProt P47898); test: NVS_GPCR_h5HT5A: NovaScreen (NVS) G Protein-Coupled Receptor Assay for human Serotonin, 5-Hydroxytryptamine Receptor 5A (5HT5A) (AID 2283251)
# How it was run: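 Cell-free radioligand displacement binding on HEK293-derived membrane protein, 1 h incubation, filter-based scintillation counting. Primary screen in duplicate at 25 uM, actives followed in concentration series; loss of signal fitted versus DMSO.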
# [16] = target: human Serotonin, 5-Hydroxytryptamine Receptor 7 (5HT7), HTR7 (gene 3363) (UniProt P34969); test: NVS_GPCR_h5HT7: NovaScreen (NVS) G Protein-Coupled Receptor Assay for human Serotonin, 5-Hydroxytryptamine Receptor 7 (5HT7) (AID 2283255);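 note: hits reduce specific radioligand binding relative to DMSO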
# How it was run: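 Radioligand displacement on membranes from CHO cells expressing human 5HT7, 1 h incubation, filter-based scintillation counting. Primary screen used a single 25 uM concentration in duplicate; actives were followed up in concentration series.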
# [17] = target: rabbit Imidazoline 2 Central (I2C), CKB (gene 100009085) (UniProt P00567); test: NVS_ENZ_rabI2C: NovaScreen (NVS) Enzymatic Assay for rabbit Imidazoline 2 Central (I2C) (AID 2283228)
# How it was run: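 Rabbit brain membranes, cell-free; readout by filter-based scintillation counting 1.5 hours after dosing, loss of signal vs DMSO. Initial duplicate test at 25 uM, then concentration-response with 50 uM top concentration.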
# [18] = target: human Serotonin, 5-Hydroxytryptamine Receptor 2A (5HT2A), HTR2A (gene 3356) (UniProt P28223); test: NVS_GPCR_h5HT2A: NovaScreen (NVS) G Protein-Coupled Receptor Assay for human Serotonin, 5-Hydroxytryptamine Receptor 2A (5HT2A) (AID 2283249)
# How it was run: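 Human cortex membranes, cell-free radioligand binding; filter-based scintillation read 1.5 h after dosing. Duplicate screen at 25 uM first; displacement of specific binding (loss of signal) versus DMSO.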
# [19] = target: Adenosine receptor A1 (Bos taurus) (UniProt P28190); test: NVS_GPCR_bAdoR_NonSelective: NovaScreen (NVS) G Protein-Coupled Receptor Assay for bovine Adenosine Receptor (AdoR), Non-selective Binding (AID 2283244)
# How it was run: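 Bovine striatal membranes, radioligand displacement binding, 1 h after dosing, filter-based scintillation counting. Screened in duplicate at 25 uM, then concentration-response up to 50 uM; loss of specific binding relative to DMSO.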
smiles,measurement,setting,value
O=C(CBr)c1ccc(O)cc1,outcome,[1],inactive
O=C1c2ccccc2C(=O)C1C(=O)C(c1ccccc1)c1ccc(Cl)cc1 (stereo unspecified),AC50,[2],2.4 µM (active)
same,outcome,[3],inactive
N#Cc1cccnc1,outcome,[4],inactive
same,outcome,[1],inactive
same,outcome,[5],inactive
O=C(N[C@H]1CN2CCC1CC2)c1ccc2c(c1)OCCO2,outcome,[4],inactive
same,outcome,[2],inactive
same,outcome,[1],inactive
COc1nn(C(=O)NS(=O)(=O)c2ccccc2OC(F)(F)F)c(=O)n1C,AC50,[2],11.4 µM (active)
OCCN(CCO)CCO,outcome,[1],inactive
Clc1cccc(Cl)c1Cl,outcome,[4],inactive
O=c1oc2ccccc2c(O)c1C(CC(O)c1ccc(-c2ccc(Br)cc2)cc1)c1ccccc1 (stereo unspecified),AC50,[4],16.9 µM (active)
same,AC50,[3],1.31 µM (active)
same,AC50,[6],9.92 µM (active)
same,outcome,[7],inactive
same,AC50,[8],23.9 µM (active)
Oc1cc(Cl)c(Cl)cc1Cl,outcome,[1],inactive
same,AC50,[9],19.6 µM (active)
same,AC50,[10],8.69 µM (active)
same,AC50,[11],17.7 µM (active)
same,AC50,[12],16.5 µM (active)
C=C(C)C(=O)OCC(CC)CCCC (stereo unspecified),outcome,[4],inactive
C=CC(=O)NC(C)(C)CC(C)=O,AC50,[3],21.4 µM (active)
O=[N+]([O-])c1cccc2ccccc12,outcome,[3],inactive
Nc1c(Oc2ccccc2)cc(O)c2c1C(=O)c1ccccc1C2=O,AC50,[4],0.898 µM (active)
same,outcome,[7],inactive
CCOP(=O)(OCC)OC(=CCl)c1ccc(Cl)cc1Cl,AC50,[13],6.51 µM (active)
same,AC50,[7],18.3 µM (active)
same,outcome,[8],inactive
CCCCCCCCCCCCc1cccc(S(=O)(=O)O)c1,AC50,[4],22.9 µM (active)
same,AC50,[2],10.7 µM (active)
same,AC50,[1],9.17 µM (active)
same,AC50,[3],5.06 µM (active)
same,AC50,[12],10.6 µM (active)
same,AC50,[14],10.5 µM (active)
same,AC50,[6],22.5 µM (active)
same,AC50,[15],13.7 µM (active)
same,AC50,[16],14.3 µM (active)
COc1ccccc1N,outcome,[17],inactive
same,AC50,[3],0.146 µM (active)
CC(C=O)Cc1ccc2c(c1)OCO2 (stereo unspecified),AC50,[3],25 µM (active)
CCOC(=O)CCN(SN(C)C(=O)Oc1cccc2c1OC(C)(C)C2)C(C)C,AC50,[13],1.33 µM (active)
CCOC(=O)C(SP(=S)(OC)OC)c1ccccc1 (stereo unspecified),AC50,[13],10.2 µM (active)
CC(C)O.CC(C)O.OCCN(CCO)CCO.OCCN(CCO)CCO.[Ti],AC50,[2],21.8 µM (active)
same,AC50,[1],6.5 µM (active)
same,outcome,[18],inactive
CC(C)(C)c1ccccc1O,outcome,[19],inactive
Oc1c(Cl)cc(Cl)cc1Cl,outcome,[14],inactive
O=C(O)C1(c2ccc3c(c2)OC[C@H](Cc2ccc(-c4ccccc4)cc2)[C@H]3O)CCCC1,AC50,[14],0.00229 µM (active)
same,outcome,[15],inactive
